# Test results published in PubChem BioAssay AID1347088 (National Center for Advancing Translational Sciences (NCATS), 2019).
# Results filed as inconclusive are left out. Entries that show only a call come without a potency. Unmarked numbers belong to inactive results. Active and inactive are the calls of the source. The call rests on the fitted dose curve.
# Test: qHTS for Inhibitors of the Functional Ribonucleoprotein Complex (vRNP) of Lymphocytic Choriomeningitis Arenaviruses (LCMV): Viability assay - Alamar blue signal for LCMV Confirmatory Screen
# Conditions: LCMV vRNP confirmatory screen cells; series mostly up to 53.9 µM
Structure (SMILES),Potency,"viability change, negative = toxic"
CCCCCC[C@H]1C(=O)O[C@H](C)[C@H](NC(=O)c2cccc(NC=O)c2O)C(=O)O[C@@H](C)[C@@H]1OC(=O)CC(C)C,inactive,
Clc1nccc2c1ccc1ccccc12,inactive,
CC(O)C(O)[C@H]1CNc2nc(N)[nH]c(=O)c2N1 (some centres undefined),inactive,
CCCCC/C(C=O)=C\c1ccccc1,inactive,
Cc1cc2c(C(C)C)c(O)c(O)c(C=O)c2c(O)c1-c1c(C)cc2c(C(C)C)c(O)c(O)c(C=O)c2c1O,27.3 µM (active),
O=C(Nc1ccc([N+](=O)[O-])cc1Cl)c1cc(Cl)ccc1O,3.43 µM (active),
CNCCCC1c2ccccc2C=Cc2ccccc21,27.3 µM (active),
CC(=O)[C@H]1CC[C@H]2[C@@H]3CCC4=CC(=O)CC[C@]4(C)[C@H]3CC[C@]12C,inactive,
COc1cc2c(cc1OC)CC(=O)N(CCCN(C)C[C@H]1Cc3cc(OC)c(OC)cc31)CC2,inactive,
Cc1cnc(NC(=O)C2=C(O)c3ccccc3S(=O)(=O)N2C)s1,inactive,
NC(=O)N/N=C/c1ccc([N+](=O)[O-])o1,inactive,
FC(F)(F)c1ccc(C=Cc2nc(COc3ccc(CCCCn4ccnn4)cc3)co2)cc1,inactive,
CCn1c(-c2nonc2N)nc2cnc(Oc3cccc(NC(=O)c4ccc(OCCN5CCOCC5)cc4)c3)cc21,24.3 µM (active),
CN(C)c1ccc(O)c2c1C[C@H]1C[C@H]3[C@H](N(C)C)C(=O)C(C(N)=O)=C(O)[C@@]3(O)C(=O)C1=C2O,inactive,
O=c1ccc2ccc(O)c(O)c2o1,inactive,
CCC(c1ccc(O)cc1)C(CC)c1ccc(O)cc1 (centres undefined),inactive,
O=C(Nc1ccccc1)Nc1ccc(-c2ccc(C(=O)[C@H]3CCC[C@H]3C(=O)O)cc2)cc1,inactive,
COc1ccc2c(c1OC)CN1CCc3cc4c(cc3C1C2)OCO4 (centres undefined),inactive,
CC[C@@H](C(=O)O)[C@@H]1O[C@@H]([C@@H](C)[C@H](O)[C@H](C)C(=O)[C@H](CC)[C@H]2O[C@]3(C=C[C@@H](O)[C@]4(CC[C@@](C)([C@H]5CC[C@](O)(CC)[C@H](C)O5)O4)O3)[C@H](C)C[C@@H]2C)[C@@H](C)C[C@@H]1C,4.44 µM (active),
Cc1ncc([N+](=O)[O-])n1CC(C)O (centres undefined),inactive,
CC(C)=CCC/C(C)=C/CC/C(C)=C/CC[C@]1(C)CCc2c(C)c(O)c(C)c(C)c2O1,,-1.54% [at 6 µM]
CCC(C)c1nccnc1OC (centres undefined),inactive,
Fc1ccc(CNc2ncnc3ccc(F)cc23)cc1,inactive,
CCc1cncnc1N1CCN(Cc2nc3ccc(C(F)(F)F)cc3[nH]2)CC1,35.2 µM (active),
